Calls of active or inactive are those of the source. Unless noted, how the calls were made is not given here.
Tests used:
[1] = tested on: Wnt5a (protein binding on small-molecule microarray); assay: small molecules binding Wnt5a protein – biophysical, small-molecule microarray, 635/667 nm fluorescence, primary screen (AID 1142); settings: 635 nm fluorescence, higher = more signal;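 further: fluorescence read at 667 nm with signal to noise per printed feature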
[2] = ATP-based viability of Huh7 replicon cells – cell-based, CellTiter-Glo luminescence, basal, 48 h, cytotoxicity control for HCV replication inhibitor project, primary screen (AID 1143); settings: higher = more signal, called active from +8 up or from −8 down;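 further: Huh7 hepatoma cells carrying a hepatitis C replication reporter with no stimulus; test concentration not given here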
[3] = Pseudomonas biofilm growth suppression – PAO1 strain, BacTiter-Glo luminescence, LB-PBS, primary screen (AID 1144); settings: P. aeruginosa PAO1 biofilm, 12 h, higher = more signal
[4] = basal CRE-LacZ reporter activity in PC12 – cell-based, unstimulated, primary screen (AID 1145); settings: no forskolin, luminescence, 4.5 h, higher = more signal, called active from +8 up or from −8 down
[5] = forskolin-driven CRE-LacZ activity in PC12 – cell-based, CRE-LacZ reporter, forskolin-stimulated, primary screen (AID 1146); settings: luminescence, 4.5 h, higher = more signal, called active from +8 up or from −8 down;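 further: PC12 cells with 6xCRE LacZ reporter stimulated by forskolin 10 µM; beta-galactosidase reporter signal reflecting CREB driven transcription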
[6] = biological target: Streptavidin (Streptomyces avidinii) (UniProt P22629); assay: compounds binding control protein streptavidin – biophysical, small-molecule microarray, 635/667 nm fluorescence, artefact control for SMM compound annotation, primary screen (AID 1147); settings: higher = more signal;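 further: signal reflects streptavidin binding to arrayed compounds as a control protein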
Streptavidin (Streptomyces avidinii), sequence (P22629 whole entry, looked up): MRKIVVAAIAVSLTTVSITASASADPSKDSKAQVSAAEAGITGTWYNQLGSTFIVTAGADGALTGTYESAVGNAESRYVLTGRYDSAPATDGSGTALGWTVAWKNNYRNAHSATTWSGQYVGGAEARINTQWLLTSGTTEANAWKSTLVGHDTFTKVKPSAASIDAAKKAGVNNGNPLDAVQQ

[7] = probe aInhba binding on compound microarray – biochemical, small-molecule microarray, 635/667 nm fluorescence, primary screen (AID 1148); settings: higher = more signal;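 further: score merges 667nm spot fluorescence with signal-to-noise for antibody binding to printed compounds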
[8] = biological target: Torsin-1A (Homo sapiens) (UniProt O14656); assay: TOR1A wild-type binding on microarray – cell lysate, small-molecule microarray, lysate, 635/667 nm, primary screen (AID 1149); settings: COS7 hTOR1A-WT lysate, 635 nm fluorescence, higher = more signal
Torsin-1A (Homo sapiens), sequence (O14656 whole entry, looked up): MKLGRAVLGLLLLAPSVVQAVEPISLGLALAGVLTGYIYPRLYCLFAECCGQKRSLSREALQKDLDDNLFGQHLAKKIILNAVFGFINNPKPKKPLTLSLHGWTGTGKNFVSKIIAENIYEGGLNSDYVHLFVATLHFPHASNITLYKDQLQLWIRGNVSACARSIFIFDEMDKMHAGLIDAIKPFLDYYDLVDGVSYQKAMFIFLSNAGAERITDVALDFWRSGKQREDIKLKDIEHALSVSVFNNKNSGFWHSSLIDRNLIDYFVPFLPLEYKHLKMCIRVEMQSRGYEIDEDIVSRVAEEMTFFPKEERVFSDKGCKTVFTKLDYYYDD

[9] = biological target: Torsin-1A (Homo sapiens) (UniProt O14656); assay: torsin A mutant lysate binding on microarrays – cell lysate, small-molecule microarray, COS7 lysate, 635/667 nm fluorescence, primary screen (AID 1150); settings: COS7 hTOR1A mutant lysate, 635 nm fluorescence, higher = more signal;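 further: score pools 667 nm emission and signal to noise measuring lysate protein binding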
[10] = tested on: Sonic hedgehog protein (Shh); assay: Sonic hedgehog microarray binding compounds – biochemical, small-molecule microarray, 635/667 nm fluorescence, primary screen (AID 1151); settings: 635 nm fluorescence, higher = more signal;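 further: Shh protein binding to compounds spotted on small-molecule microarray slides; score combines spot fluorescence intensity with signal-to-noise across triplicate slides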
[11] = optical density shifts of acrAB sulA E. coli – strain DRC41, OD650, 48 h, E. coli filamentation inducer project, primary screen (AID 1152); settings: higher = more signal, called active from +8 up or from −8 down;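 further: E. coli MC1000 strain DRC41 lacking acrAB efflux pump and sulA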
[12] = probe aLefty1 binding on compound microarray – biochemical, small-molecule microarray, 635/667 nm fluorescence, primary screen (AID 1153); settings: higher = more signal;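 further: score merges spot fluorescence with signal-to-noise ratio from the scanned slide images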
[13] = plasmodial surface anion channel blockers, osmotic lysis – cell-based, P. falciparum Indochina, OD700, 1 h, primary screen (AID 1154); settings: P. falciparum Indochina infected RBC osmotic lysis, higher = more signal, called active from +8 up or from −8 down
[14] = plasmodial surface anion channel blockers, osmotic lysis – cell-based, P. falciparum Indochina, OD700, 2 h, primary screen (AID 1155);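 further: lysis reports solute entry through the parasite surface anion channel PSAC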; settings: P. falciparum Indochina infected erythrocytes, higher = more signal, called active from +8 up or from −8 down
[15] = changes in parasitized red cell lysis, either direction – P. falciparum Indochina, OD700, 3 h, PSAC antagonist project, primary screen (AID 1156); settings: P. falciparum-infected erythrocytes, osmotic lysis, higher = more signal, called active from +8 up or from −8 down
[16] = plasmodial surface anion channel blockers, osmotic lysis – cell-based, P. falciparum Indochina, OD700, 18 h, primary screen (AID 1157); settings: P. falciparum Indochina infected erythrocytes, osmotic lysis OD700, 18 h; higher = more signal, called active from +8 up or from −8 down
[17] = S6 kinase pathway phospho-S6 level changes – cell-based, A549, cytoblot, luminescence, serum-stimulated, primary screen (AID 1158); settings: 5 h, higher = more signal;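 further: serum-stimulated A549 lung adenocarcinoma cells; signal is phosphorylated S6 detected by cytoblot immunostaining with HRP secondary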
[18] = biological target: NADPH oxidase 2 (Homo sapiens) (UniProt P04839); assay: compounds shifting NOX2 Amplex Red fluorescence – cell-based, HEK293-NOX2, PMA-stimulated, NOX inhibitor project, primary screen (AID 1159); settings: 45 min, higher = more signal, called active from +8 up or from −8 down; further: test concentration not given here
NADPH oxidase 2 (Homo sapiens), sequence (P04839 whole entry, looked up): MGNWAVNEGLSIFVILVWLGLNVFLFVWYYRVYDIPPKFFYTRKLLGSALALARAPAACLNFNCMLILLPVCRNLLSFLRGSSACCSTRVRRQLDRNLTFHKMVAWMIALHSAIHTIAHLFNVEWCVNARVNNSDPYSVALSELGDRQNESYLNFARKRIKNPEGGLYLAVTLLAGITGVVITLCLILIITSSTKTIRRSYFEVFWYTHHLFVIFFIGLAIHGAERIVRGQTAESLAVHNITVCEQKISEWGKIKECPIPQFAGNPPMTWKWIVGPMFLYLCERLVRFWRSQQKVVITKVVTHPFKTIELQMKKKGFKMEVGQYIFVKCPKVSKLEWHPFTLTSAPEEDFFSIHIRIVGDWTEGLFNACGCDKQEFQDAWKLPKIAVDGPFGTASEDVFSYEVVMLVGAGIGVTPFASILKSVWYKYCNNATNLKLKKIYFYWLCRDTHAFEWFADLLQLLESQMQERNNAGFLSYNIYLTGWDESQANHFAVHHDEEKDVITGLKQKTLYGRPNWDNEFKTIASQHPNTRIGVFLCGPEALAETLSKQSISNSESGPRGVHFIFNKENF

[19] = biological target: NADPH oxidase 4 (Homo sapiens) (UniProt Q9NPH5); assay: compounds shifting NOX4 Amplex Red fluorescence – cell-based, HEK293-NOX4, tetracycline-induced, NOX inhibitor project, primary screen (AID 1160); settings: HEK293-NOX4, Amplex Red H2O2 fluorescence, 45 min; higher = more signal, called active from +8 up or from −8 down
NADPH oxidase 4 (Homo sapiens), sequence (Q9NPH5 whole entry, looked up): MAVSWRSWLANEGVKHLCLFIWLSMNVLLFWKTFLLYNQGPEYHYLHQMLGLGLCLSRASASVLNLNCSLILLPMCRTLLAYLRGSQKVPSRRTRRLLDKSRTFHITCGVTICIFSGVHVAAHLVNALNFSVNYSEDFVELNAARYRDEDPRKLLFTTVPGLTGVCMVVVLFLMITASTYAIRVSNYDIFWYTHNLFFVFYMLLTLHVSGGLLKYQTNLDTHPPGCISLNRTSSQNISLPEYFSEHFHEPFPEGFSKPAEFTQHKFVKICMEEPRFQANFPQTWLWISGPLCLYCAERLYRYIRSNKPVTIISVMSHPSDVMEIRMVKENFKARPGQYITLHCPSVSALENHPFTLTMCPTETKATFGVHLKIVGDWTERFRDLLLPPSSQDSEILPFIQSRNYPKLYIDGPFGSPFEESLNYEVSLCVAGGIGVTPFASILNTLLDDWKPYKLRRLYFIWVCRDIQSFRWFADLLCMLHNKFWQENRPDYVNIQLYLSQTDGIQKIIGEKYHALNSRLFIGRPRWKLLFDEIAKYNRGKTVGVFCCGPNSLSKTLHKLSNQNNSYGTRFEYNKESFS

[20] = biological target: NADPH oxidase 5 (Homo sapiens) (UniProt Q96PH1); assay: compounds shifting NOX5 Amplex Red fluorescence – cell-based, HEK293-NOX5, NOX inhibitor project, primary screen (AID 1161); settings: HEK293-NOX5, ionomycin, 45 min, higher = more signal
NADPH oxidase 5 (Homo sapiens), sequence (Q96PH1 whole entry, looked up): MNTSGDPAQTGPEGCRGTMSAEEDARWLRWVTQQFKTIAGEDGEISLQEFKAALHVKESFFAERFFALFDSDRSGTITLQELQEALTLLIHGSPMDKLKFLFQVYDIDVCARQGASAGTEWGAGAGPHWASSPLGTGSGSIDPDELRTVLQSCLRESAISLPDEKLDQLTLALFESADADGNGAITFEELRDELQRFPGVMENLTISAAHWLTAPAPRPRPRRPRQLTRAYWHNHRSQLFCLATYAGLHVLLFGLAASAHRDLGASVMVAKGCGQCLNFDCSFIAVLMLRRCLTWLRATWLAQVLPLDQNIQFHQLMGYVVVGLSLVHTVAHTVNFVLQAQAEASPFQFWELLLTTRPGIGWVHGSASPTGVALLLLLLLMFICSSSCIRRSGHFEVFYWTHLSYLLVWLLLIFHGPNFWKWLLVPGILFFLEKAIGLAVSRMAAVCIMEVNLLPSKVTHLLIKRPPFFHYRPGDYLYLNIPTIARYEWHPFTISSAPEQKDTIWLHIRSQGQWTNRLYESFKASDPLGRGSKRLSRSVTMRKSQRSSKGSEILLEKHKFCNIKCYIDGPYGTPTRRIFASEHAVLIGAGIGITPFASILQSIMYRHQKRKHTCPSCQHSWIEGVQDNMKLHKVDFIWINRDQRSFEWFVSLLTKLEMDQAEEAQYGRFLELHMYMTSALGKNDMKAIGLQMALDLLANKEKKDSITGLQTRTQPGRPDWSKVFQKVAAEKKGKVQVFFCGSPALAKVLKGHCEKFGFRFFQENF

Row | SMILES | composite z-score [1] | z-score [2] | z-score [3] | z-score [4] | z-score [5] | composite z-score [6] | composite z-score [7] | composite z-score [8] | composite z-score [9] | composite z-score [10] | z-score [11] | composite z-score [12] | z-score [13] | z-score [14] | z-score [15] | z-score [16] | z-score [17] | z-score [18] | z-score [19] | z-score [20]
1 | CCOC(=O)C[C@H]1[C@H](OC(=O)Cc2ccc3c(c2)OCO3)[C@@H](NC(=O)Cc2ccc(OC)cc2)c2cc(OCCCO)ccc2N1C(=O)c1ccccc1 | 0.194 | -0.0801 (inactive) | -0.112 (inactive) | 0.222 (inactive) | -0.377 (inactive) | 0.421 | -0.103 | -0.334 | 0.426 | 0.528 | 1.53 (inactive) | 0.0903 | 1.8 (inactive) | 0.263 (inactive) | -0.729 (inactive) | -0.33 (inactive) | -0.295 | -1.25 (inactive) | 0.689 (inactive) | 0.267
2 | C=CC[C@@]1(C(=O)O)N=C(c2ccc(OCCCO)cc2)O[C@@H]1c1ccccc1 | 1.45 | 0.0076 (inactive) | -0.385 (inactive) | -0.491 (inactive) | -1.2 (inactive) | -1.72 | -0.231 | 4.37 | 4.32 | -0.198 | 0.938 (inactive) | -0.146 | 11.5 (active) | 0.526 (inactive) | 0.208 (inactive) | 0.568 (inactive) | 0.0003 | 0.0822 (inactive) | 1.25 (inactive) | 0.448
3 | COCCOC(=O)N1C(=O)[C@@]2(c3cc(C#CCNC(N)=O)ccc31)[C@H](C(=O)N1CCCCCCC1)[C@H]1C(=O)O[C@H](c3ccccc3)[C@H](c3ccccc3)N1[C@@H]2c1ccc(O)cc1 | 0.233 | -0.204 (inactive) | 0.942 (inactive) | -0.0526 (inactive) | -0.333 (inactive) | 0.399 | -0.101 | 0.266 | 0.216 | 1.12 | -0.455 (inactive) | -0.0945 | -0.0508 (inactive) | -0.164 (inactive) | -0.271 (inactive) | 0.0404 (inactive) | 0.0746 | 2.56 (inactive) | 0.475 (inactive) | 1.73
4 | COc1ccc(NC(=O)O[C@H]2[C@H](OC(=O)Nc3ccc4c(c3)OCO4)[C@@H](OC(=O)Nc3ccc4c(c3)OCO4)[C@@H](OC)O[C@@H]2CO)cc1 | 0.201 | -3.73 (inactive) | -0.488 (inactive) | 1.85 (inactive) | -0.559 (inactive) | 1.38 | 0.277 | 0.812 | 1.27 | 1.27 | 0.898 (inactive) | 0.33 | 5.81 (inactive) | 1.13 (inactive) | 0.081 (inactive) | 0.521 (inactive) | -0.182 | -3.33 (inactive) | -0.666 (inactive) | -2.16
5 | C=C(/C=C/CNS(=O)(=O)c1ccc(C)cc1)[C@H](O)[C@H]1CCCN1S(=O)(=O)c1ccccc1[N+](=O)[O-] | 0.118 | -1.58 (inactive) | 1.01 (inactive) | 6.84 (inactive) | -1.17 (inactive) | 0.337 | -0.0791 | 0.361 | 0.388 | 0.758 | 0.611 (inactive) | -0.185 | 11.5 (active) | 1.43 (inactive) | 0.643 (inactive) | 0.647 (inactive) | 0.229 | -0.358 (inactive) | -1.6 (inactive) | -1.6
6 | C=CC[C@]12N=C(c3ccc(OCCCO)cc3)O[C@H]1c1ccccc1N(C)C2=O | 0.305 | -4.59 (inactive) | -1.2 (inactive) | 0.549 (inactive) | -1.18 (inactive) | -0.283 | 0.435 | -0.0323 | 0.468 | 1.28 | -0.0028 (inactive) | 1.11 | 31.9 (active) | 31.8 (active) | 4.16 (inactive) | 3.07 (inactive) | 0.289 | -2.49 (inactive) | -0.582 (inactive) | -1.8
7 | COc1ccc([Si](C)(C)[C@H]2[C@H](CCn3cc([C@H](O)c4ccccc4)nn3)O[C@@]3(C(=O)N(Cc4cccc(N5C(=O)c6cccc7cccc5c67)c4)c4ccccc43)[C@@H]2C)cc1 | -0.302 | -3.31 (inactive) | 0.789 (inactive) | -0.142 (inactive) | 1.01 (inactive) | -0.713 | -0.176 | -0.601 | -0.437 | -0.0819 | -0.749 (inactive) | -0.0141 | 1.23 (inactive) | -0.38 (inactive) | -0.58 (inactive) | 0.376 (inactive) | -0.0203 | 0.918 (inactive) | 1.57 (inactive) | 1.56
8 | O=C1NC(=O)C2C1C=CC(C(O)c1ccc(Br)cc1)N2Nc1ccccn1 (stereo not given) | 0.336 | -0.0358 (inactive) | -1.45 (inactive) | -0.322 (inactive) | 0.521 (inactive) | 0.363 | 0.126 | 0.196 | 0.301 | -0.248 | -0.325 (inactive) | 0.5 | -0.0691 (inactive) | -1.06 (inactive) | 0.215 (inactive) | -1.94 (inactive) | 0.599 | -1.54 (inactive) | -2.6 (inactive) | -1.93

Reference: PubChem BioAssay
